The source of these data is PubChem BioAssay.

Chain of Torsin-1A (Homo sapiens) (O14656 whole entry, looked up): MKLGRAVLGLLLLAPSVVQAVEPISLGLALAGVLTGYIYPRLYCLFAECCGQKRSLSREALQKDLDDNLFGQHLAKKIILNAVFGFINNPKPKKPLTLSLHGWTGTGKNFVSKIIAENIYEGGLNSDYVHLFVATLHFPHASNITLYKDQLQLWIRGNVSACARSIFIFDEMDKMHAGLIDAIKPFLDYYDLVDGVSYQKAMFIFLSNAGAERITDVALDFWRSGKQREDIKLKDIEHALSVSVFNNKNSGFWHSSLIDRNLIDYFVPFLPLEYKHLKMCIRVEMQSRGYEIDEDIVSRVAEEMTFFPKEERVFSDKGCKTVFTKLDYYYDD

The assay addresses Torsin-1A (Homo sapiens) (UniProt O14656). Briefly: TOR1A wild-type binding on microarray – cell lysate, small-molecule microarray, lysate, 635/667 nm, primary screen (AID 1149). The note with it: COS7 hTOR1A-WT lysate, 635 nm fluorescence, higher = more signal.
As to `CC(C)C(O)C1C=CC2C(=O)NC(=O)C2N1Nc1ccccn1` (stereo unspecified), the composite z-score worked out at 0.238.
To `C=CCC(OC(C)=O)[C@@H]1[C@@H](N(Cc2cccc3ccccc23)C(=O)c2ccc(-c3ccccc3)cc2)c2cc(OCCCO)ccc2N1C(=O)Cc1ccc2ccccc2c1` (stereo partly specified) belongs -0.175; to `COc1cc(CO)cc(I)c1O[C@H]1C=C(C(=O)NCCO)C[C@@H]2O[C@H]12`, 1.58.
To `CC(C)[Si](C#CCCc1ccccc1)(O[C@H](c1ccccc1)c1cn(Cc2ccccc2)nn1)C(C)C` belongs 0.5; to `O=C1[C@H]2C=C(I)[C@H](C[C@@H]2c2ccccc2)[C@@]12CO2`, -0.114.
As to `C=C(/C(=C/C[C@@H](OC(C)=O)c1cccc(OCCO)c1)c1cnc2ccccc2c1)C(C)C`, the composite z-score was found to be 1.83.
To `COCCOC(=O)N1C(=O)[C@@]2(c3cc(C#CCC(C(=O)OC)C(=O)OC)ccc31)[C@H](C(=O)Nc1nc3ccccc3s1)[C@H]1C(=O)O[C@H](c3ccccc3)[C@H](c3ccccc3)N1[C@@H]2c1ccc(OCCO)cc1` belongs 1.07.
To `C=CCNC(=O)[C@H]1[C@@H]2C(=O)O[C@@H](c3ccccc3)[C@@H](c3ccccc3)N2[C@@H](c2ccc(OCCO)cc2)[C@]12C(=O)Nc1ccccc12` belongs 0.0646; to `COC(=O)[C@@]1(Cc2ccc(F)cc2)[C@H]2c3cc(C(=O)N(C)C)n(CCc4ccc(O)c(O)c4)c3C[C@H]2CN1C(=O)c1ccccc1`, 0.411.
Take `C=CC[C@@]12N=C(c3ccc(OCCCO)cc3)O[C@@H]1c1ccccc1N(CCC)C2=O`: the composite z-score was -0.1.
To `O=C(NC1CC1)[C@@H]1c2ccccc2C(=O)N(Cc2ccc(OC(F)(F)F)cc2)[C@H]1c1ccc(CO)cc1` belongs -0.0394; to `COC(=O)[C@@]1(Cc2ccc(OC)cc2)[C@H]2c3cc(C(=O)N4CCCC4)n(Cc4ccc(C(F)(F)F)nc4)c3C[C@H]2CN1C(=O)c1ccccc1`, 0.866; to `CCC(CC)C(O)C1C=CC2C(=O)N(c3ccccc3)C(=O)C2N1Nc1ccccc1F` (stereo unspecified), 0.838.
To `C=C(COC)C(=O)CC[C@@H](OC(C)=O)c1ccccc1OCCO` belongs 0.135.
The compound `[N-]=[N+]=Nc1ccccc1[C@@H]1OC(c2ccc(OCCCO)cc2)=N[C@]1(CCS(=O)(=O)c1ccccc1)C(=O)NCC(O)CO` (stereo partly specified) had a composite z-score of 1.37.
Turning to `COCCCNC(=O)[C@@]1(Sc2ccc(C)cc2)CC(=O)N(Cc2ccccc2C(F)(F)F)[C@@H]1c1ccc(CO)cc1I`, the composite z-score is -1.5.
`COc1ccc([Si](C)(C)[C@H]2[C@H](CC(=O)N3Cc4ccccc4C[C@H]3CO)O[C@@]3(C(=O)N(C)c4ccccc43)[C@@H]2C)cc1` gave a composite z-score of 1.28.
To `CN1C(=O)C2C(C1=O)C1C=C(c3ccc(CO)cc3)C2C(C2CC2)N1C` (stereo unspecified) belongs 0.508.
To `COCCCNC(=O)[C@@]1(CCS(=O)(=O)c2ccccc2)COC(c2ccc(OCCCO)cc2)=N1` belongs 1.29; to `COC(=O)[C@@]1(Cc2ccc(F)cc2)[C@H]2c3cc(C(=O)N4CCCC4)n(Cc4cc(F)cc5c4OCOC5)c3C[C@H]2CN1C(=O)c1ccccc1`, -0.659.
To `O=C1C[C@@](C(=O)NCc2ccccc2)(c2ccc([N+](=O)[O-])cc2)[C@@H](c2ccc(CO)cc2)N1C1CCCCC1` belongs 0.944; to `CCCCC(O)C1C=CC2C(=O)N(c3ccccc3)C(=O)C2N1Nc1ccc([N+](=O)[O-])cc1` (stereo unspecified), 0.47; to `CC1CC/C=C\[C@H]2OC34C=CCN(C(C)(C)C)C(=O)[C@H]3N(CCCO)C(=O)[C@@H]4C2C(=O)O1` (stereo partly specified), 0.62.
With `CCCCCC1=C2CNC(Cc3ccccc3)(C(=O)OC)C=C2C(C)C1=O` (stereo unspecified), the composite z-score was -0.88.
`CCOC(=O)C1=C[C@@H](C(C)(C)C)N(S(=O)(=O)c2ccc(C)cc2)[C@H]1c1ccc(C#N)cc1` showed a composite z-score of 0.855.
To `COc1ccc([Si](C)(C)[C@@H]2[C@@H](CC(=O)N(CCO)Cc3ccccc3)O[C@]3(C(=O)N(Cc4ccc(I)cc4)c4ccccc43)[C@H]2C)cc1` belongs 0.402; to `C=CCNC(=O)[C@H]1[C@@H]2C(=O)O[C@@H](c3ccccc3)[C@@H](c3ccccc3)N2[C@@H](c2ccccc2OCCO)[C@]12C(=O)N(C(=O)OCCOC)c1ccc(C#Cc3ccc(OC)cc3)cc12`, 0.292.
To `CCOC(=O)C[C@H]1[C@H](OC(=O)c2cc3ccccc3oc2=O)[C@@H](NC(=O)CC(C)C)c2cc(OCCCO)ccc2N1C(=O)Cc1ccc(OC)cc1` belongs -0.0652; to `O=C(NC1CC1)[C@@H]1c2ccccc2C(=O)N(CC23CC4CC(CC(C4)C2)C3)[C@H]1c1ccc(CO)cc1`, 0.197.
For `C=CCN1C(=O)[C@@]2(O[C@@H](CCn3cc([C@H](O)c4ccccc4)nn3)[C@H]([Si](C)(C)c3ccc(OC)cc3)[C@H]2C)c2cc(N3C(=O)c4cccc5cccc3c45)ccc21`, the composite z-score was -0.488.
To `CCOC(=O)C[C@H]1[C@H](OC(=O)c2ccccc2-c2ccccc2)[C@@H](NC(=O)c2ccc3ccccc3c2)c2cc(OCCCO)ccc2N1C(=O)Cc1ccc(OC)cc1` belongs 0.0216.
To `COC(=O)[C@@]1(Cc2ccc(OC)cc2)[C@H]2c3cc(C(=O)N4CCCC4)n(Cc4ccc(Cl)c(C(F)(F)F)c4)c3C[C@H]2CN1C(=O)c1ccccc1` belongs 0.557; to `CCCC[C@H]1C[C@@H]1[C@@H]1N(C(C)=O)[C@H](c2cccc(OC)c2)CC12CC2`, -0.53; to `COc1ccc(CCNC(=O)[C@@H]2c3ccccc3C(=O)N(Cc3ccccc3OC)[C@H]2c2ccc(CO)cc2)cc1`, 0.824.
In turn, `O=C1C=C(c2ccccc2)C(=O)C2=C1CC([C@H]1Oc3ccccc3S(=O)(=O)N3CCC[C@@H]13)=CC2` gave a composite z-score of -0.295.
With `COCCOC(=O)N1C(=O)[C@@]2(c3cc(C#Cc4ccc(OC)cc4)ccc31)[C@H](c1ccc(OCCO)cc1)N1[C@H](c3ccccc3)[C@H](c3ccccc3)OC(=O)[C@H]1[C@@H]2C(=O)NC[C@H](O)c1ccccc1`, the composite z-score came out at 0.677.
